# Results reported in PubChem BioAssay.
# Active and inactive are the calls of the source.
# Columns and labels:
# [1] = tested on: Plasmodium falciparum Sir2 (PF13_0152, Sir2A); test: pfSir2 binders on small-molecule microarrays, primary screen, biochemical, small-molecule microarray, 635 nm fluorescence (AID 1098); details: small-molecule microarray binding, fluorescence 635 nm; higher = more signal;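 also: score merges spot fluorescence intensity with its signal-to-noise ratio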
# [2] = small-molecule microarray binders of probe aDKK1, primary screen, biochemical, biotinylated probe, 635/667 nm fluorescence (AID 1099); details: higher = more signal;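 also: score merges 667nm spot fluorescence with signal to noise across triplicate slides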
# [3] = small-molecule microarray binders of probe aCHRDL2, primary screen, biochemical, biotinylated probe, 635/667 nm fluorescence (AID 1100); details: higher = more signal
# [4] = splicing luciferase reporter signal modulators, primary screen, spliceosome inhibition project, cell-based, HEK293, splice +/- reporter (AID 1101); details: luminescence, 24 h, higher = more signal, called active from +8 up or from −8 down;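 also: HEK293 cells carrying a splicing-competent luciferase reporter gene; test concentration not given here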
# [5] = target: Fibroblast growth factor 10 (Homo sapiens) (UniProt O15520); test: FGF10 binders on small-molecule microarrays, primary screen, biochemical, small-molecule microarray, 635 nm fluorescence (AID 1102); details: FGF10 binding, fluorescence 635 nm, higher = more signal
# Sequence of Fibroblast growth factor 10 (Homo sapiens) (O15520 whole entry, looked up): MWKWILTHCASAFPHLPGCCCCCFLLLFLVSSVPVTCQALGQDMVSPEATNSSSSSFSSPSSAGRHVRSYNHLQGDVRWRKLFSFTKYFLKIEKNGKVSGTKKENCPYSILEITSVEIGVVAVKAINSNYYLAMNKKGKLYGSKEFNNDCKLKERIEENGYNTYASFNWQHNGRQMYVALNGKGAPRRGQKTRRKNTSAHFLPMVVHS
# [6] = tested on: glycogen synthase kinase-3 (GSK3A per assay name; protocol says GSK3B); test: GSK3 binders on small-molecule microarrays, primary screen, biochemical, small-molecule microarray, 635 nm fluorescence, GSK3A (AID 1103); details: small-molecule microarray binding, fluorescence 635 nm; higher = more signal; also: the record names both GSK3A and GSK3B
# [7] = target: Epidermal growth factor receptor (Homo sapiens) (UniProt P00533); test: EGFR binders on small-molecule microarrays, primary screen, biochemical, small-molecule microarray, 635 nm fluorescence (AID 1104); details: EGFR binding, higher = more signal;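 also: score merges 667 nm emission intensity with spot signal to noise over triplicate slides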
# Sequence of Epidermal growth factor receptor (Homo sapiens) (P00533 whole entry, looked up): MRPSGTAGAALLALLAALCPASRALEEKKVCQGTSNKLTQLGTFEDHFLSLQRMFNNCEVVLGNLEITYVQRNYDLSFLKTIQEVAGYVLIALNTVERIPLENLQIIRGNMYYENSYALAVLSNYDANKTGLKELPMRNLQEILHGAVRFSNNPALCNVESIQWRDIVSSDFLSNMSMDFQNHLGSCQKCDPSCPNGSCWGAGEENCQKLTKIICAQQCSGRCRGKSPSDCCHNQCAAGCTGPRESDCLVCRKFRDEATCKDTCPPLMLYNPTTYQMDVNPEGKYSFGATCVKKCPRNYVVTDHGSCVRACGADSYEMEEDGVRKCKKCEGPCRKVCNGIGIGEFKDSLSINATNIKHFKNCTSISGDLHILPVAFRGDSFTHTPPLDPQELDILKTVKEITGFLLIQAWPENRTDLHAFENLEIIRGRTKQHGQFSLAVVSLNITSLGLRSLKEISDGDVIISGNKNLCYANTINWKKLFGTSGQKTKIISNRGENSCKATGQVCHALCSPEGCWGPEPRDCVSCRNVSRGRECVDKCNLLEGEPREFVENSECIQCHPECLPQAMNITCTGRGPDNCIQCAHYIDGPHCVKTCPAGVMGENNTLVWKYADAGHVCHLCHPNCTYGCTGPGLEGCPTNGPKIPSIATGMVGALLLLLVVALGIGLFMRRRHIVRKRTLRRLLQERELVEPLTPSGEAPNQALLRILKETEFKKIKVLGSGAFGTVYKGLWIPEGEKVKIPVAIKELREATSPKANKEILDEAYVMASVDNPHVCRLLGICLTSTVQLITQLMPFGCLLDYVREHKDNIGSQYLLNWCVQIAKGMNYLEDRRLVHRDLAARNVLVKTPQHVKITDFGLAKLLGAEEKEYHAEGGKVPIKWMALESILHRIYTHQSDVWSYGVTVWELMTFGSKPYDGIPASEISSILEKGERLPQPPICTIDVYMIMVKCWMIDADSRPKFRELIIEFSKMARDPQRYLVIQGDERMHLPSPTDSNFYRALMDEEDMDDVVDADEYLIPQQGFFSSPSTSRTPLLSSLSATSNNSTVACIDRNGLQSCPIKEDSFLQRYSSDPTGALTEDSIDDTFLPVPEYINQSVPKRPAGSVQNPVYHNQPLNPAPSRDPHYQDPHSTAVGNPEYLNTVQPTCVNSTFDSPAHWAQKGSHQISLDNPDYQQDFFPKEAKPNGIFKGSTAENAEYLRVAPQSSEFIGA
# [8] = target: Follistatin-related protein 3 (Homo sapiens) (UniProt O95633); test: FSTL3 binders on small-molecule microarrays, primary screen, biochemical, small-molecule microarray, 635 nm fluorescence (AID 1105); details: FSTL3 binding, higher = more signal;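 also: score merges emission near 667 nm and signal to noise per printed spot across three slides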
# Sequence of Follistatin-related protein 3 (Homo sapiens) (O95633 whole entry, looked up): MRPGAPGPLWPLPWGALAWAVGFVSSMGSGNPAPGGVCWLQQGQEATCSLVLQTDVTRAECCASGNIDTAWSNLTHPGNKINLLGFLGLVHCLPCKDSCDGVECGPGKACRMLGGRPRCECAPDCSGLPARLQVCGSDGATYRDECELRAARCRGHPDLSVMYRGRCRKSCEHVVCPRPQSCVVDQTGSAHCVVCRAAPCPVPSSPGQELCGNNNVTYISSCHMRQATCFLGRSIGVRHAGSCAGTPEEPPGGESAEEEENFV
# [9] = target: Dickkopf-related protein 1 (Homo sapiens) (UniProt O94907); test: DKK1 binders on small-molecule microarrays, primary screen, biochemical, small-molecule microarray, 635 nm fluorescence scan (AID 1106); details: DKK1 binding, higher = more signal;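 also: score merges emission near 667 nm with signal to noise over three replicate slides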
# Sequence of Dickkopf-related protein 1 (Homo sapiens) (O94907 whole entry, looked up): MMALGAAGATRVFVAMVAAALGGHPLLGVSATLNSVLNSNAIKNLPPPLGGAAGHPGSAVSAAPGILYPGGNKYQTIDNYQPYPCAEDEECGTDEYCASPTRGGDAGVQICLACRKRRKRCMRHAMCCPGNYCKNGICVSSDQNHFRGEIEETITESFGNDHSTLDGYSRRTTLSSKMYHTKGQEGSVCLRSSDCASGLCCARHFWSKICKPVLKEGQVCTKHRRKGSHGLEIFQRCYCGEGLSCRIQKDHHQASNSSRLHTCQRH
# [10] = tested on: Inhibin beta A chain (activin A); test: INHBA (activin A) binders on microarrays, primary screen, biochemical, small-molecule microarray, 635 nm fluorescence scan (AID 1107); details: small-molecule microarray binding, higher = more signal;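 also: mouse activin A protein probed at 4.33 µg/mL on printed slides; score merges bound-protein fluorescence near 667 nm with spot signal-to-noise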
# [11] = tested on: Human papillomavirus type 1a protein E7 (residues 44-93); test: HPV1a E7 fragment binders on microarrays, primary screen, biochemical, small-molecule microarray, residues 44-93, 635 nm fluorescence (AID 1108); details: small-molecule microarray binding, fluorescence 635 nm; higher = more signal;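 also: E7 fragment applied at 1 µg/mL in TBST for 1 h at 4 C; score combines spot fluorescence with its signal to noise ratio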
# [12] = modulators of HCV replicon luciferase signal, primary screen, HCV replication inhibitor project, Huh7 cells, luciferase reporter (AID 1109); details: 48 h, higher = more signal;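 also: huh7 hepatoma cells harbouring a luciferase neomycin HCV replicon reporter; luciferase luminescence as measure of HCV replicon replication; test concentration not given here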
# [13] = target: Left-right determination factor 2 (Homo sapiens) (UniProt O00292); test: LEFTY2 binders on small-molecule microarrays, primary screen, biochemical, small-molecule microarray, 635 nm fluorescence scan (AID 1110); details: LEFTY2 binding, higher = more signal
# Sequence of Left-right determination factor 2 (Homo sapiens) (O00292 whole entry, looked up): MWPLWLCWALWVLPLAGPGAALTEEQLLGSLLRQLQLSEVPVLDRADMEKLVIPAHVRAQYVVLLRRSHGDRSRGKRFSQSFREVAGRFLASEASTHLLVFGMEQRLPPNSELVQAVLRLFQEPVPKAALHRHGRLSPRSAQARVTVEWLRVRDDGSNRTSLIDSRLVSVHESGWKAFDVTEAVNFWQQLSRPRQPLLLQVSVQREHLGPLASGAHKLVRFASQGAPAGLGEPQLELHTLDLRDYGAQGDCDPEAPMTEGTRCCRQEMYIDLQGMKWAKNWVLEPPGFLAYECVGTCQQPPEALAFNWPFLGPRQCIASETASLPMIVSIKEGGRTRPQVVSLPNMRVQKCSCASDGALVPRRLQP
# [14] = target: Calmodulin-1 (Homo sapiens) (UniProt P0DP23); test: CALM1 binders on microarrays, EGTA buffer, profiling panel, biochemical, small-molecule microarray, Cy5-labelled CALM1 (AID 1111); details: Cy5-CALM1 binding fluorescence, higher = more signal;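 also: labelled calmodulin applied in Tris saline Tween buffer holding calcium plus EGTA and DTT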
# [15] = target: Calmodulin-1 (Homo sapiens) (UniProt P0DP23); test: calcium-bound CALM1 binders on microarrays, profiling panel, artefact control for SMM control-protein annotation, biochemical, small-molecule microarray, Cy5-labelled CALM1, plus calcium (AID 1112); details: Cy5-CALM1 binding fluorescence, higher = more signal;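 also: score merges spot fluorescence with signal to noise from triplicate slides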
# [16] = small-molecule microarray binders of probe aWnt5a, primary screen, biochemical, biotinylated probe, 635/667 nm fluorescence (AID 1113); details: higher = more signal;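 also: score merges 667 nm fluorescence intensity with signal-to-noise per printed feature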
# [17] = small-molecule microarray binders of probe aShh, primary screen, biochemical, biotinylated probe, 635/667 nm fluorescence (AID 1114); details: higher = more signal;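 also: probe is biotin-labelled aShh protein from a stem cell growth factor screen; measures binding of labelled protein to compounds printed on the slide; score merges feature fluorescence at 667 nm with signal-to-noise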
# [18] = small-molecule microarray binders of probe aNog, primary screen, biochemical, biotinylated probe, 635/667 nm fluorescence (AID 1115); details: higher = more signal;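 also: probe is biotinylated aNog protein used at 0.15 µg/mL for 1 h at 4 C; z-score combines 667 nm fluorescence of each spot with its signal to noise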
# [19] = target: Torsin-1A-interacting protein 1 (Homo sapiens) (UniProt Q5JTV8); test: LAP1 binders from COS7 cell lysate, primary screen, small-molecule microarray, 635/667 nm fluorescence (AID 1116); details: COS7-hLAP1 lysate binding, 635 nm fluorescence, higher = more signal
# Sequence of Torsin-1A-interacting protein 1 (Homo sapiens) (Q5JTV8 whole entry, looked up): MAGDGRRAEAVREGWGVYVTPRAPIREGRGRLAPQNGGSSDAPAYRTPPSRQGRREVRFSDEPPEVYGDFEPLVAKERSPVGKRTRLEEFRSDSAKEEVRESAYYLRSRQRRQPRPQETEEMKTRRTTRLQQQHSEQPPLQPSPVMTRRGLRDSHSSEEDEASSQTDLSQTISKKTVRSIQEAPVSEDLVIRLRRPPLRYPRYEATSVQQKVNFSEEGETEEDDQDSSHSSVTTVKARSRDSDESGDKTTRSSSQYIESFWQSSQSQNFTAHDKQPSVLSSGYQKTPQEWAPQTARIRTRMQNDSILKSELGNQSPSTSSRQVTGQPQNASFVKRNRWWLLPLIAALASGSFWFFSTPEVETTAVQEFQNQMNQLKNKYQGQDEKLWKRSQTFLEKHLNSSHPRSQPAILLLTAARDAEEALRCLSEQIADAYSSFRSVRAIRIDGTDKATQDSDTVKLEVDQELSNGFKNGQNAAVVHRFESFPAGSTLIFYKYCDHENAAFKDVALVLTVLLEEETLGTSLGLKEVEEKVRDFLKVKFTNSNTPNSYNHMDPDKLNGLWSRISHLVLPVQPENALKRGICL
# [20] = target: Alpha-bungarotoxin (Bungarus multicinctus) (UniProt P60615); test: alpha-bungarotoxin binders on microarray, profiling panel, artefact control for SMM control protein annotation, biochemical, small-molecule microarray, Alexa647 label, 635/667 nm fluorescence (AID 1117); details: alpha-BTX-A647 binding fluorescence, higher = more signal
# Sequence of Alpha-bungarotoxin (Bungarus multicinctus) (P60615 whole entry, looked up): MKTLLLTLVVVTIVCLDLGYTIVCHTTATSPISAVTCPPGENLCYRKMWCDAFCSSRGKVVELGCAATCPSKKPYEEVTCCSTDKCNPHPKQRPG
SMILES,composite z-score [1],composite z-score [2],composite z-score [3],z-score [4],composite z-score [5],composite z-score [6],composite z-score [7],composite z-score [8],composite z-score [9],composite z-score [10],composite z-score [11],z-score [12],composite z-score [13],composite z-score [14],composite z-score [15],composite z-score [16],composite z-score [17],composite z-score [18],composite z-score [19],composite z-score [20]
C=CCOCC1CN2[C@@H](CC[C@@H](C)[C@@H]2c2ccc(Br)cc2)C(=O)O1 (stereo not given in full),-0.316,-0.182,-0.165,0.597 (inactive),-0.342,-0.255,-0.014,-0.293,0.0635,0.757,0.157,-0.121,0.0328,-0.457,-0.78,-0.219,-0.154,-0.196,0.0323,0.101
COc1ccc2c(c1)O[C@@H](c1cccc(C(F)(F)F)c1)[C@H](O)C2=O,0.0008,-0.14,-0.324,-0.912 (inactive),0.213,0.39,0.349,0.416,0.356,0.149,0.368,1.18,0.428,0.172,-0.427,-0.172,-0.304,-0.0496,0.342,0.375
CC(CCC(=O)OC[C@H]1O[C@H](C#Cc2ccccc2)C=C[C@@H]1Oc1ccc(C)cc1)=NO[C@H](C)c1cn([C@@H]2COC[C@H]2O)nn1,0.261,-0.2,-0.383,-1.45 (inactive),0.162,-0.267,0.238,0.22,0.285,0.203,-0.231,-1.66,0.431,-0.411,-0.208,-0.0512,-0.138,0.354,-0.465,-0.493
C[C@H]1CC[C@@H](C(=O)O)N[C@@H]1c1cccc(N2CCCC2=O)c1,0.0371,-0.154,-0.496,-0.00389 (inactive),0.184,0.631,0.376,0.285,0.153,0.292,0.4,1.09,0.263,-0.438,-0.55,-0.178,-0.2,-0.181,0.0221,0.197
CCN1C(=O)[C@H]2[C@H]3[C@H](O)[C@H](O)CC(=NOCC(C)C)[C@H]3CC[C@H]2C1=O,0.301,-0.311,-0.621,0.72 (inactive),0.531,0.636,0.732,0.732,0.817,0.122,-0.0775,0.295,0.535,-0.185,-0.987,-0.0542,-0.138,-0.238,0.152,-0.14
CCCC[C@H]1CN2[C@@H](CC[C@@H](C)[C@@H]2c2ccc(Br)cc2)C(=O)O1,0.801,-0.1,-0.442,0.541 (inactive),0.28,0.707,0.457,0.562,0.296,0.0442,1.01,-1.04,0.671,0.849,-0.0228,-0.158,0.0121,-0.188,0.755,0.678
CCOC(=O)[C@H](Cc1ccccc1)NC(=O)CCC1CC(OC(=O)NCc2ccc3c(c2)OCO3)CC2(CCCC(COC(=O)NCCc3ccc(Cl)cc3)O2)O1 (stereo not given in full),0.667,-0.188,-0.509,-2.3 (inactive),0.471,1.27,0.549,0.69,0.531,0.0209,1.14,0.615,0.619,0.534,-0.397,-0.124,0.0756,0.0308,-0.0764,0.337
CCOC(=O)CCN1C(=O)[C@H]2[C@H]3[C@H](O)[C@H](O)CC(=NNC(=O)OCc4ccc(OC)cc4)[C@H]3CC[C@H]2C1=O,0.14,0.127,0.0124,-0.352 (inactive),-0.186,0.071,0.459,0.449,0.132,0.747,0.451,-2.44,0.214,-0.211,-0.509,0.0243,0.0121,0.0236,-0.176,0.354
CC(C)=CCCC(C)=CCON=C1C[C@@H](O)[C@@H](O)[C@@H]2[C@@H]3C(=O)N(Cc4ccc5c(c4)OCO5)C(=O)[C@@H]3CC[C@H]12,0.567,-0.101,-0.257,0.294 (inactive),0.797,0.327,0.426,0.821,0.35,1.02,1.38,-1.45,0.546,-0.588,-1.11,-0.0346,-0.2,-0.28,0.142,0.168
CCOC(=O)[C@H](CC(C)C)NC(=O)CCC1CC(OC(=O)NCc2ccc3c(c2)OCO3)CC2(CCCC(COC(=O)NCc3ccccc3)O2)O1 (stereo not given in full),0.58,-0.197,-0.495,-0.403 (inactive),0.713,0.486,0.316,0.675,0.425,-0.0973,1.37,-0.0695,0.355,0.562,-0.158,0.0799,-0.153,-0.074,0.137,0.461
O=C1C[C@@H](O)[C@@H](O)[C@@H]2[C@@H]3C(=O)N(c4ccc(F)cc4F)C(=O)[C@@H]3CC[C@H]12,0.88,-0.0704,-0.511,0.759 (inactive),0.514,0.662,0.394,0.638,0.597,0.148,0.473,-0.313,0.681,-0.134,-0.519,-0.0718,-0.18,-0.213,0.82,0.0317
